Assay [1] is described as follows: APR_HepG2_CellLoss_72hr: Apredica 72-hour HepG2 Assay for Cell Loss (AID 2282915). Conditions: high-content imaging. In a few lines:
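HepG2 cells were exposed for 72 hr to compounds at 0.39–200 uM (ten concentrations, duplicate) in 0.5% v/v final DMSO. Nuclei were stained with Hoechst 33342 after 3.7% formaldehyde fixation, imaged at 20x, and counted; fits bidirectional versus DMSO.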

Assay [2] can be described thus: APR_HepG2_P-H2AX_72hr: Apredica 72-hour HepG2 Assay for H2AX Phosphorylation (AID 2282916).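 Note: phospho-histone H2A.x immunostain intensity per cell marking DNA damage.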 Conditions: imaging, actives raise or lower the signal. In a few lines: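 Readout: phospho-H2A.x immunofluorescence (FITC secondary) plus Hoechst nuclear stain, high-content imaging at 20x, six fields/well. HepG2, 72 hr compound exposure, 0.39–200 uM, final DMSO 0.5% v/v. Gain or loss fitted relative to DMSO baseline.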

A short description of assay [3]: APR_HepG2_P-H2AX_24hr: Apredica 24-hour HepG2 Assay for H2AX Phosphorylation (AID 2282920). The conditions noted are these: high-content imaging, actives raise or lower the signal. In a few lines:
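HepG2, 24 hr, cpd 0.39–200 uM (10 conc, duplicate), DMSO 0.5% v/v final. Fix 3.7% formaldehyde, Triton X-100 permeabilize, anti-phospho-H2A.x 1:200 + Hoechst 2 ug/mL. Imaged, bidirectional fit vs DMSO.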

A short description of assay [4]: APR_HepG2_StressKinase_72hr: Apredica 72-hour HepG2 Assay for Stress Kinase (AID 2282921). The conditions noted are these: HepG2 stress kinase (phospho-c-Jun) imaging, actives raise or lower the signal. In a few lines:
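Phospho-c-Jun immunofluorescence measured by high-content imaging at 20x, six fields per well; bidirectional curve fitting against DMSO as baseline. Dosing: 0.39–200 uM, 72 h, 0.5% DMSO final.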

Assay [5] can be described thus: APR_HepG2_StressKinase_24hr: Apredica 24-hour HepG2 Assay for Stress Kinase (AID 2282922). The conditions noted are these: HepG2 stress kinase (phospho-c-Jun) imaging, actives raise or lower the signal. In a few lines: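 After 24 hr compound treatment (up to 200 uM, final DMSO 0.5% v/v), HepG2 cells are fixed and multiplex-labeled; phospho-c-Jun intensity is captured by high-content fluorescence imaging and analyzed relative to DMSO.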

Assay [6] is described as follows: APR_HepG2_p53Act_72hr: Apredica 72-hour HepG2 Assay for p53 Activation (AID 2282923).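 Note: average cellular p53 protein immunofluorescence intensity in HepG2 cells.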 Conditions: high-content imaging, actives raise or lower the signal. In a few lines:
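Readout: p53 immunofluorescence quantified by automated high-content imaging at 20x, six fields per well, nuclei located via Hoechst. Dosing ran 72 hr over ten concentrations from 0.39 to 200 uM; bidirectional curve fitting against DMSO baseline.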

Assay [7] in a line: APR_HepG2_NuclearSize_72hr: Apredica 72-hour HepG2 Assay for Nuclear Size (AID 2282925). The conditions noted are these: high-content imaging, actives raise or lower the signal. In a few lines:
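Compounds (0.39–200 uM, final DMSO 0.5%) were applied to HepG2 for 72 hr. Cells were then formaldehyde-fixed, permeabilized and labelled with Hoechst 33342. Nuclear diameter was quantified from six images per well.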

The nature of assay [8]: ATG_CRE_CIS: Attagene CIS-FACTORIAL HepG2 Assay for human cAMP Responsive Element (CRE) binding protein 3 (AID 2282926). Conditions: HepG2 CRE cis-reporter, Attagene multiplexed mRNA; actives raise or lower the signal. In a few lines: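 Assay format: transient reporter transfection of HepG2, 24 h treatment, total RNA isolation with DNase I step. Reporter abundance read by fluorescence after PCR and capillary separation; DMSO-normalised gain or loss fitting.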

The target in assay [9] is CCAAT/enhancer-binding protein beta (Homo sapiens) (UniProt P17676). The experiment in a line: ATG_C_EBP_CIS: Attagene CIS-FACTORIAL HepG2 Assay for human CCAAT/Enhancer Binding Protein (C/EBP) beta (AID 2282927). Conditions: HepG2 Attagene cis-factorial transcription factor reporter; actives raise or lower the signal. In a few lines: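 RT-PCR/capillary electrophoresis fluorescence of reporter mRNA, 24 h post-dose, in HepG2 cells carrying transfected cis-promoter reporter units. Bidirectional curve fitting against DMSO baseline captures gain or loss of signal.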

A short description of assay [10]: ATG_CMV_CIS: Attagene CIS-FACTORIAL HepG2 Assay for human CMV (Internal Marker) (AID 2282928).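 Note: endpoint acts as a background internal control marker rather than a target.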 The conditions noted are these: HepG2 CMV promoter reporter, transcription factor profiling; actives raise or lower the signal. In a few lines: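 Reporter transcripts from transfected HepG2 cells are isolated after 24 h of chemical dosing, reverse-transcribed and amplified. Fragments labeled with 6-FAM are cut with HpaI and quantified by capillary electrophoresis; DMSO defines baseline.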

Assay [11] can be described thus: ATG_DR4_LXR_CIS: Attagene CIS-FACTORIAL HepG2 Assay for human Liver X Receptor (LXR), DR4 submotif (AID 2282929). The conditions noted are these: HepG2 Attagene DR4 cis-reporter, mRNA transcription; actives raise or lower the signal. In a few lines:
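Cells were transfected with multiple reporter transcription units, exposed to chemicals for 24 hours, then lysed for RNA. Reporter mRNA induction was measured by RT-PCR with capillary electrophoresis detection and fitted in both directions relative to DMSO.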

Assay [12] has as its target Aryl hydrocarbon receptor (Homo sapiens) (UniProt P35869). The experiment in a line: ATG_Ahr_CIS: Attagene CIS-FACTORIAL HepG2 Assay for human Aryl Hydrocarbon Receptor (Ahr) (AID 2282930). Conditions: HepG2 AhR cis-factorial reporter transcription; actives raise or lower the signal. In a few lines:
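HepG2 cells transiently transfected with cis-element-driven multiplexed reporter transcription units; endogenous transcription factor activity measured as reporter mRNA 24 h after dosing. RT-PCR, 6-FAM labelling, HpaI digestion, capillary electrophoresis; bidirectional fitting versus DMSO baseline.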

Assay [13] is described as follows: ATG_AP_1_CIS: Attagene CIS-FACTORIAL HepG2 Assay for human Activator Protein 1 (AP-1) (AID 2282931). The conditions noted are these: HepG2 Attagene cis-factorial AP-1 reporter mRNA; actives raise or lower the signal. In a few lines: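 Endogenous transcription-factor activity in human HepG2 liver cells is read through a cis-promoter reporter transcript, sampled 24 h after dosing. Detection uses RT-PCR with capillary electrophoresis; values come from bidirectional fitting relative to DMSO.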

Assay [14] in a line: ATG_AP_2_CIS: Attagene CIS-FACTORIAL HepG2 Assay for human Activator Protein 2 (AP-2) (AID 2282932). The conditions noted are these: HepG2 AP-2 cis-reporter, Attagene transcription factor profiling; actives raise or lower the signal. In a few lines: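 Assay in transfected HepG2 with promoter-regulated reporters, 24 h incubation after dosing. Signal is reporter mRNA fluorescence (RT-PCR, capillary electrophoresis), analysed for both increases and decreases relative to DMSO controls.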

Assay [15] concerns the target Retinoic acid receptor alpha (Homo sapiens) (UniProt P10276). The experiment in a line: ATG_DR5_RAR_CIS: Attagene CIS-FACTORIAL HepG2 Assay for human Retinoic Acid Receptor Alpha (RARE), DR5 submotif (AID 2282934). The conditions noted are these: HepG2 Attagene cis-factorial RARE DR5 reporter, mRNA; actives raise or lower the signal. In a few lines:
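HepG2 cells transiently transfected with multiplexed reporter units under cis (DR5 RARE) promoters, so endogenous transcription factor activity is measured. After 24 h compound exposure, reporter mRNA is quantified by RT-PCR with fluorescent labelling and capillary electrophoresis; bidirectional fitting versus DMSO.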

Assay [16] in a line: APR_HepG2_MitoticArrest_72hr: Apredica 72-hour HepG2 Assay for Mitotic Arrest (AID 2282918). The conditions noted are these: high-content imaging, actives raise or lower the signal. In a few lines: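 Read-out is phospho-histone H3 immunofluorescence with Hoechst nuclear segmentation, imaged at 20x. Human HepG2 liver cells received ten concentrations (0.39–200 uM, final DMSO 0.5% v/v) for 72 hr before fixation. Gain or loss of signal was fitted relative to DMSO.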

Assay [17] can be described thus: APR_HepG2_MicrotubuleCSK_72hr: Apredica 72-hour HepG2 Assay for Microtubule CSK Stabilty (AID 2282919). Conditions: HepG2 microtubule cytoskeleton, high-content imaging, actives raise or lower the signal. In a few lines: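 Ten-point dosing (0.39–200 uM, 0.5% DMSO) of HepG2 for 72 hr, with taxol as the cytoskeletal positive control. The cells were formaldehyde-fixed and then stained with alpha-tubulin/Cy5 and Hoechst. Imaging at 20x used a −2 um Z offset for tubulin.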

Assay [18] can be described thus: APR_HepG2_MitoMass_72hr: Apredica 72-hour HepG2 Assay for Mitochondrial Mass (AID 2282924).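 Note: MitoTracker Red CMXRos stain intensity per cell imaged as mitochondrial mass.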 Conditions: high-content imaging, actives raise or lower the signal. In a few lines:
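Steps: treat HepG2 72 hr (0.39–200 uM, duplicate wells); load MitoTracker Red CMXRos, 250 nM, 30 min; fix with 3.7% formaldehyde, permeabilise with 0.5% Triton X-100; capture images, nuclei via Hoechst 33342; fit bidirectionally against DMSO.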

Assay [19] can be described thus: ATG_BRE_CIS: Attagene CIS-FACTORIAL HepG2 Assay for human Bone Morphogenetic Protein (BMP) Response Element (BRE) (AID 2282933). The conditions noted are these: HepG2 BMP response element reporter, Attagene transcription factor profiling; actives raise or lower the signal. In a few lines:
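HepG2 cells transiently transfected with CIS reporter units (endogenous TF activity, BMP response element), dosed 24 h. Reporter mRNA quantified by RT-PCR, fluorescent labelling and capillary electrophoresis; bidirectional fit vs DMSO baseline.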

A structure can be active in one record and inactive in another. Active and inactive are the calls of the source. Rule for the calls: active = hit-call score of the fitted dose curve at least 0.9, where 1 is the maximum; inactive = score below 0.9.

Retinoic acid receptor alpha (Homo sapiens), sequence (P10276 whole entry, looked up): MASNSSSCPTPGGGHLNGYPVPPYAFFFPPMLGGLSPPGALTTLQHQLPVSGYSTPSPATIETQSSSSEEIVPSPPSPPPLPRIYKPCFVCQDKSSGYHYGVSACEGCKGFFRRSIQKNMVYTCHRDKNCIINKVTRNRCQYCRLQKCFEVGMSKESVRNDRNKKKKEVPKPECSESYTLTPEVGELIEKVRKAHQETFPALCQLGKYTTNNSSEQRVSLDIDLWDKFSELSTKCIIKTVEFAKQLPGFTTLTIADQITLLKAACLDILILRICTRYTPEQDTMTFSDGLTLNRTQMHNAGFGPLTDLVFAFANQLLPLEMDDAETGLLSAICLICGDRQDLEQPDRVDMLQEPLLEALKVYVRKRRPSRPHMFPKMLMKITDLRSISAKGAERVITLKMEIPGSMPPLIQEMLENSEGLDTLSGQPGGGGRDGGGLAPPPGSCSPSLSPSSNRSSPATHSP
CCAAT/enhancer-binding protein beta (Homo sapiens), sequence (P17676 whole entry, looked up): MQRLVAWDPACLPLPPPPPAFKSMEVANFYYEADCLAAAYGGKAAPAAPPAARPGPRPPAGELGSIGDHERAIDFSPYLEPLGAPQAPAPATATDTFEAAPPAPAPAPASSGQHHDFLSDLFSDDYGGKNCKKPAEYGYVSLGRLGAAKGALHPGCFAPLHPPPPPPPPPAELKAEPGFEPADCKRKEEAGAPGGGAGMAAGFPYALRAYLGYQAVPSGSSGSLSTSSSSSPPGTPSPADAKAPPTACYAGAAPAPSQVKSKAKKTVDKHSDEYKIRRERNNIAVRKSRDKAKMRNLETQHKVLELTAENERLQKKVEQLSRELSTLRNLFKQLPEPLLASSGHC
Aryl hydrocarbon receptor (Homo sapiens), sequence (P35869 whole entry, looked up): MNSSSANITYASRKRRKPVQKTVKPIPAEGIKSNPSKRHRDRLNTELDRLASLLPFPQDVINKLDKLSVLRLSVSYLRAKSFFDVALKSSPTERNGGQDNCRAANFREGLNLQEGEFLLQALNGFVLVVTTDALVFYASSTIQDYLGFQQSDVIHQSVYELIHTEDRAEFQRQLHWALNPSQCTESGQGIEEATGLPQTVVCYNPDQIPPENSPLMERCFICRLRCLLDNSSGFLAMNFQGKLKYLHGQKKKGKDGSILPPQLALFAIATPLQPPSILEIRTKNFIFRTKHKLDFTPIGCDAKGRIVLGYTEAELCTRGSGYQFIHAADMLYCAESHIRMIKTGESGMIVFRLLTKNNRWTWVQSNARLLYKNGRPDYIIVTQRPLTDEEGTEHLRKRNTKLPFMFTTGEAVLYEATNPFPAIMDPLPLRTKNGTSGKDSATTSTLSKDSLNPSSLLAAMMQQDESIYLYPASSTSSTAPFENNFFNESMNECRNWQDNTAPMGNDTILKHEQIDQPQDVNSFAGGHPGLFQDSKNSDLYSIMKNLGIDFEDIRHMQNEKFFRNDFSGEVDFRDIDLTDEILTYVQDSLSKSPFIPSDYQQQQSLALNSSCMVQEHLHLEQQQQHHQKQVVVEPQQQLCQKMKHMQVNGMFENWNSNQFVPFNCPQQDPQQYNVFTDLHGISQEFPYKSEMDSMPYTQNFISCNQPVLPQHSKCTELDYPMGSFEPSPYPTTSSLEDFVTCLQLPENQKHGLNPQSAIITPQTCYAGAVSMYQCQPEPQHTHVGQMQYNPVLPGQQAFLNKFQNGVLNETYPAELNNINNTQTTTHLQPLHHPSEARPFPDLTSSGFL

Regarding `c1ccc2cc3ccccc3cc2c1`, the AC50 (as a rule, the midpoint of the concentration-response curve, whichever way the signal moves) in [1] was 139 µM (active); in [2] it was 112 µM (active); in [3], 107 µM (active). Further, the outcome in [4], in assay [5], in assay [6], in [7], in assay [8] and in assay [9] was inactive. Besides, the result in assay [10], in assay [11], in [12], in [13], in [14] and in [15] was inactive.

Take `Cc1cccc(O)c1C`: the result in assay [8], in [9], in [11], in [12], in assay [13] and in [14] was inactive. For the same compound, the result in assay [15] was inactive.

Turning to `CCCCCCOC(=O)CC(CC(=O)OCCCCCC)(OC(=O)CCC)C(=O)OCCCCCC`, the result in assay [1], in [2], in assay [16], in assay [17], in assay [3] and in assay [4] was inactive. For the same compound, the outcome in [5], in assay [18], in assay [7], in [8], in assay [9] and in assay [11] was inactive. Besides, the outcome in assay [12], in [13], in [14] and in assay [15] was inactive.

With `O=S(=O)(O)CCC(F)(F)C(F)(F)C(F)(F)C(F)(F)C(F)(F)C(F)(F)F`, the compound was called inactive in [8], in assay [9], in assay [10], in [11], in [12] and in assay [13]. In addition, the call in assay [14], in assay [19] and in [15] was inactive.

As for `S=P(N1CC1)(N1CC1)N1CC1`, the outcome in assay [8], in [9], in assay [11], in assay [12], in [13] and in assay [14] was inactive. Also, the result in assay [19] and in assay [15] was inactive. Besides, in assay [11], the AC50 is 157 µM (active).

`CCCC(CCC)C(=O)O`: the outcome in assay [1], in assay [2], in assay [16], in [17], in [3] and in [4] was inactive. Moreover, the compound was classed as inactive in assay [5], in [18], in [7], in assay [8], in [9] and in assay [12]. The compound was classed as inactive in [13] and in assay [14].

Values taken from PubChem BioAssay (EPA / NIEHS).
